Measured values reported in PubChem BioAssay (EPA / NIEHS).
The source made the active and inactive calls. How the source made its calls: active means hit-call score of the fitted dose curve at least 0.9, where 1 is the maximum; inactive means score below 0.9.

These compounds were tested on Bcl-2 (BAX) gene, BAX (gene 581) (assay: LTEA_HepaRG_BAX: Life Technologies and Expression Analysis (LTEA) Assay for Bcl-2 (BAX) gene using HepaRG (AID 2283470)). Settings: mRNA level, 48 h; actives raise or lower the signal.
Method: LTEA_HepaRG is a cell based, multiplexed-readout assay that uses HepaRG, a human liver cell line, with measurements taken at 48 hours after chemical dosing on a 96-well plate.LTEA_HepaRG_BAX is one of 102 assay component(s) measured in the LTEA HepaRG cell culture assay. It is a marker of Cell proliferation, survival, death.Data from the assay component LTEA_HepaRG_BAX was analyzed into 1 endpoint. This assay endpoint, LTEA_HepaRG_BAX, was analyzed with bidirectional fitting relative to DMSO as the negative control and baseline of activity. Using a type of inducible reporter, measures of mRNA induction for gain or loss-of-signal activity can be used to understand regulation of transcription factor activity. To generalize the intended target to other relatable targets, this assay endpoint is annotated to the cell cycle intended target family, where the subfamily is Cell proliferation, survival, death.
A total of 1060 chemcials from the ToxCast library were tested in eight-point concentration-response experiments. Cell culture and cytotoxicity assays were conducted at Thermo Fisher Scientific's Custom Services facility (Madison, WI). A single lot of human HepaRG cells (Thermo Fisher Scientific, Frederick, MD) was used for the cell culture experiments. 96-well format collagen type I coated plates of human HepaRG cells were prepared using established methods. Briefly, cryopreserved HepaRG cells were thawed, plated at a density of approximately 100,000 cells/well in HepaRG Thaw, Plate, and General Purpose media (HPRG770, Thermo Fisher Scientific), and incubated for 48 hours. 0.5% DMSO was selected as vehicle control to balance the requisite need of DMSO in HepaRG cultures to maintain differentiation (for example, baseline metabolism, proportions of hepatocytes vs. cholangiocytes), while enabling further hepatic receptor pathway activation (for example, PXR and CAR) in response to chemical exposure. 48 hours after plating, the culture medium was replaced with HepaRG Serum-Free Incudtion Media. Cells were exposed to each test chemical in duplicate and maintained in CO2 incubators for another 48 hours. Chemical plates were thawed to room temperature and 200x concentrations of treatment groups were prepared. 8-point conentration-reponse curves were made with the highest exposure at 100 uM, followed by half-log dilutions, all in 0.5% DMSO. Each test plate contained variouse controls, induction positive controls (1mM phenobarbital), cytotoxicity positive controls ([…] aflatoxin B1), vehicle controls (0.5% DMSO), and total lysis controls (0.5% DMSO). Cell morphology images were taken using an Essen IncuCyte FLR automated microscope, with six 96-well plates imaged in about 24 minutes. Images were captured and exported and JPEG files. Spent culture media was transfered to black-well plates for the LDH assay, and remaining media was sorted at -80 C for later use. Cells were treated with RLT buffer and frozen until shipped for gene expression analysis. Total RNA was isolated from the cell suspension in 75 uL of Buffer RLT (Qiagen, Germantown, MD 20874) by Quintiles/Expression Analysis (Durham, NC) using a custom isolation procedure. Total RNA from each plate well was transferred to a preamplification plate. Fluidigm's 96.96 Dynamic ArrayTM (Fluidigm, Amsterdam, the Netherlands) technology was used for gene expression analyses by quantitative reverse transcription polymerase chain reaction (qRT-PCR, performed by Quintiles/Expression Analysis, Durham, NC)89. Standard TaqManTM Assays (Applied Biosystems/ThermoFisher Scientific, Foster City, CA) were used to assess the expression of 93 genes selected based on their selectivity and sensitivity to important hepatic receptors known to be modulated by environmental chemicals; importance in human hepatocyte functionality; and hepatotoxicity. […]
With `Cc1ccc(N(C)C)cc1` the outcome was “inactive”.
In the case of `CCCCOC(=O)CCCCCCCCC(=O)OCCCC`, the outcome is reported as “inactive”.
With `Cc1ccc2ncccc2c1` the outcome was “inactive”.
For `Cc1ccc(Cl)cc1`, the outcome was “inactive”.
In the case of `c1cc(-c2ccncc2)ccn1`, the outcome is reported as “inactive”.
`COc1ccc(S(=O)(=O)N2C(=O)[C@@](c3ccccc3OC)(N3C[C@H](O)C[C@H]3C(=O)N(C)C)c3cc(Cl)ccc32)c(OC)c1` was tested, and the AC50 was 19 µM (active).
In the case of `CC(=O)C(C)=CC1C(C)=CCCC1(C)C` (stereo not given), the outcome is reported as “inactive”.
With `C[Si]1(C)O[Si](C)(C)O[Si](C)(C)O[Si](C)(C)O1` the outcome was “inactive”.
For `O=C(O)Cc1ccccc1Nc1c(Cl)cccc1Cl`, the outcome was “inactive”.
In the case of `COc1cc(S(=O)(=O)O)c(C)cc1N=Nc1c(O)ccc2cc(S(=O)(=O)O)ccc12`, the outcome is reported as “inactive”.
In the case of `Cc1ccc(C)c(O)c1C`, the outcome is reported as “inactive”.
In the case of `CCCCN(CCCC)CCCC`, the outcome is reported as “inactive”.
For `CN[C@H]1CC[C@@H](c2ccc(Cl)c(Cl)c2)c2ccc(S(N)(=O)=O)cc21`, the AC50 was 82.6 µM (active).
`Nc1nc(N)c2nc(CNc3ccc(C(=O)N[C@@H](CCC(=O)O)C(=O)O)cc3)cnc2n1` was tested, and the outcome was “inactive”.
With `CC1(C)NC(=O)NC1=O` the outcome was “inactive”.
With `CC1=C(/C=C/C(C)=C/C=C/C(C)=C/CO)C(C)(C)CCC1` the outcome was “inactive”.
With `Cc1ccccc1Cl` the outcome was “inactive”.
In the case of `O=C(O)CCCCC(=O)O`, the outcome is reported as “inactive”.
`NS(=O)(=O)c1cc2c(cc1Cl)NCNS2(=O)=O` was tested, and the outcome was “inactive”.
For `Cc1cc(NC(=O)C(=O)O)cc(C)c1Oc1ccc(O)c2c1CCC2`, the outcome was “inactive”.
In the case of `CCCCCCCCCCCCCO`, the outcome is reported as “inactive”.
For `CCCCC(CC)COC(=O)CC(C(=O)OCC(CC)CCCC)S(=O)(=O)O` (stereo not given), the outcome was “inactive”.
With `Cc1c(C(=O)O)c(O)cc2c1C(=O)c1c(O)c([C@@H]3O[C@H](CO)[C@@H](O)[C@H](O)[C@H]3O)c(O)c(O)c1C2=O` the outcome was “inactive”.
In the case of `CCNc1cccc(C)c1`, the outcome is reported as “inactive”.
`COC(=O)c1ccc(O)cc1` was tested, and the outcome was “inactive”.
With `CC(=O)Oc1ccccc1C(=O)O` the outcome was “inactive”.
With `COc1cc(-c2nc(NC(=O)c3cc4cc(C)cc(C)c4n3CC(=O)O)sc2CCC2CCCCC2)c(OC)cc1Cl` the outcome was “inactive”.
`O=C(N[C@@H](Cc1ccccc1)[C@@H](O)C(=O)N1C[C@@H](O)[C@@H](O)C1)c1cc2cc(Cl)ccc2[nH]1` was tested, and the outcome was “inactive”.
With `Cc1cc(=O)[nH]c(=S)[nH]1` the outcome was “inactive”.
In the case of `Cc1nc(-c2ccc3c(c2)CCN(CCC2CCC(NC(=O)/C=C/c4ccc(F)cc4)CC2)CC3)no1` (stereo not given), the outcome is reported as “inactive”.
`CNCc1cc(F)ccc1Oc1ccc(Cl)c(Cl)c1` was tested, and the outcome was “inactive”.
With `CNC(=O)[C@H]1O[C@@H](n2cnc3c(NCc4cc(Cl)ccc4OCc4cc(C)no4)ncnc32)[C@H](O)[C@@H]1N` the outcome was “inactive”.
For `Cc1cccc(Nc2cc(Cl)nc(SCC(=O)O)n2)c1C`, the outcome was “inactive”.
With `O=c1[nH]cc(F)c(=O)[nH]1` the outcome was “inactive”.
In the case of `NC(=O)Cn1c(=O)cc(CCN2CCN(c3nccc4sccc34)CC2)c2ccc(F)cc21`, the AC50 is reported as 29 µM (active).
In the case of `Cc1oc(-c2ccccc2)nc1CCOc1cccc2c1ccn2CCC(=O)O`, the AC50 is reported as 50 µM (active).
For `CCCCc1ccc2c(n1)[C@@H](c1ccc(OC)cc1C[C@H](C)C(=O)O)[C@H](C(=O)O)[C@H]2c1ccc2c(c1)OCO2`, the outcome was “inactive”.
`NCCO` was tested, and the outcome was “inactive”.
With `CC(C)c1ccc(C(=O)N=C(N)N)cc1S(C)(=O)=O` the AC50 was 7.39 µM (active).
For `CCCCCC(=O)O`, the outcome was “inactive”.
